Data as given in PubChem BioAssay AID1463 (National Center for Advancing Translational Sciences (NCATS), 2008).
Several values for one entry are separate records, joined by “and”; a condition that tells them apart may be missing. Equal entries are not always repeated. The campaign covered roughly 280,000 compounds. About 2,600 (0.93%) were called active. Another 8% or so got no clear call; they are omitted. Calls come from the whole dose curve; as a rule, active = well fitted curve in the direction sought with a large enough effect; inconclusive = small, poorly fitted or top-dose-only effect; inactive = flat fitted curve, though single readings scatter. Many of the other results were omitted from the sample, so actives are more common in it than they were.

Test: Counterscreen qHTS for Inhibitors of Tau Fibril Formation, Fluorescence Polarization; note: nearly all actives have a fitted effect of over 55% in size
Details: tau K18 P301L (four-repeat tau fragment) Alexa594 fluorescence, heparin fibrillization; series mostly up to 57.7 µM; activity change, negative = decrease: at the top concentration
Source text: NIH Molecular Libraries Probe Production Network [MLPCN]
NIH Chemical Genomics Center [NCGC]
Assay Provider: Carlo Ballatore, University of Pennsylvania
The microtubule-associated protein tau is an abundant protein in the axons of neurons that stabilizes microtubules. With its ability to modulate microtubule dynamics, tau contributes directly or indirectly, to key structural and regulatory cellular functions. Particularly important is the influence tau exerts on axonal transport, which allows signaling molecules, trophic factors and other essential cellular constituents to travel along the axons. Under pathological conditions, tau becomes sequestered into insoluble aggregates called neurofibrillary tangles. This phenomenon is believed to have pathological consequences by promoting axonal transport deficits that ultimately lead to synaptic dysfunction and neuronal loss. To identify inhibitors of tau aggregation, a heparin-induced tau fibril formation assay was used that employed a recombinantly expressed fragment of tau, K18 (Q242-E372), bearing a P301L mutation (Gustke et al. 1994; Hong et al. 1998). […] Total fluorescence (555 nm excitation and 632 nm emission) was measured to identify fluorescent or absorbent compounds at this wavelength. Such compounds may be artifacts that interfere with the Alexa 594 Tau fluorescence polarization assay.
Gustke, N., B. Trinczek, et al. (1994). "Domains of tau protein and interactions with microtubules." Biochemistry 33(32): 9511-22.
Hong, M., V. Zhukareva, et al. (1998).
Li, W. and V. M. Lee (2006). "Characterization of two VQIXXK motifs for tau fibrillization in vitro." Biochemistry 45(51): 15692-701.
von Bergen, M., S. Barghorn, et al. (2001). "Mutations of tau protein in frontotemporal dementia promote aggregation of paired helical filaments by enhancing local beta-structure." J Biol Chem 276(51): 48165-74.
NCGC Assay Protocol Summary:
For screening, 2 uL/well human K18 P301L (15 uM unlabeled and 0.24 uM Alexa 594-labeled tau final concentrations) in reagent buffer (100 mM sodium acetate pH 7) was dispensed into black solid 1536-well plates (Grenier) using a solenoid-based dispenser. Following transfer of 23 nL compound or DMSO vehicle by a pin tool, 2 uL/well heparin (20 uM final concentration) in reagent buffer was added and the plate centrifuged 15 s at 1000 RPM. Plates were incubated 6 hr at 37 C and then 1 uL/well ThT (30 uM final concentration) was added. After a 1 hr ambient incubation, the plates were read by an Envision (Perkin Elmer) to monitor Alexa 594 FP (555 nm excitation and 632 nm emission).
Keywords: NIH Roadmap, MLPCN, MLI, MLSMR, NCGC, qHTS, tau, tauopathies, Alzheimer's disease, fibril, neurodegeneration, aggregation
% is set by controls: 0 for no effect and ±100 for the full control effect; potency is the fitted concentration of half-maximal effect; tags give direction and shape of the fitted curve or compound fluorescence and quenching.

| Compound | Potency | activity change, negative = decrease |
| --- | --- | --- |
| CC(C)(C)c1ccc(S(=O)(=O)Nc2ccc(O)c(Sc3nc4ccccc4s3)c2)cc1 | 8.91 µM [quencher] (active) |  |
| N#CC(C#N)=Cc1cc(O)c(O)c([N+](=O)[O-])c1 |  | -26.8% (inactive) |
| O=C(OCC1O[C@@H](OC(=O)c2cc(O)c(O)c(O)c2)[C@@H](OC(=O)c2cc(O)c(O)c(O)c2)[C@@H](OC(=O)c2cc(O)c(O)c(O)c2)[C@@H]1OC(=O)c1cc(O)c(O)c(O)c1)c1cc(O)c(O)c(O)c1 (stereo not given in full) | 10 µM [quencher] (active) |  |
| c1ccc2sc(SNC3CCCCC3)nc2c1 |  | -9.08% (inactive) |
| CC(=O)c1c(O)c(C)c(O)c(Cc2c(O)c3c(c(C(=O)/C=C/c4ccccc4)c2O)OC(C)(C)C=C3)c1O | 15.8 µM [quencher] (active) and 12.6 µM [quencher] (active) |  |
| COc1ccccc1-c1[se]c2ccccc2c1I |  | -17.3% [at 81.3 µM] (inactive) |
| CCCN(C/C=C/I)C1CCc2ccc(O)cc2C1 (stereo not given) |  | -15.9% (inactive) |
| CC[C@]1(O)C(=O)OCc2c1cc1n(c2=O)Cc2cc3ccccc3nc2-1 |  | -12% (inactive) |
| CO[C@@H]1C[C@@H](C[C@H]2CC[C@H](C)[C@@H]([C@@H](C)C(=O)O)O2)O[C@]2(O[C@](C)([C@H]3CC[C@@](C)(C4OC([C@H]5O[C@@](O)(CO)[C@H](C)C[C@@H]5C)C[C@@H]4C)O3)C[C@H]2C)[C@@H]1C (stereo not given in full) |  | -6.37% (inactive) |
| C=CCN1CCC2(C)c3cc(O)ccc3CC1[C@@H]2C (stereo not given in full) |  | 10.3% (inactive) |
| CN(C)[C@@H]1C(=O)C(C(N)=O)=C(O)[C@@]2(O)C(=O)C3=C(O)c4c(O)cccc4[C@@](C)(O)C3CC12 (stereo not given in full) |  | -4.87% (inactive) |
| CC[C@@H]1CN2CC[C@@H]1C[C@H]2[C@H](O)c1ccnc2ccc(OC)cc12 |  | -4.73% (inactive) |
| CCCCCCCCCCCCCC(=O)O[C@@H]1[C@@H](C)[C@@]2(O)[C@@H](C=C(CO)C[C@]3(O)C(=O)C(C)=C[C@@H]23)[C@@H]2C(C)(C)[C@]12OC(C)=O |  | -27.1% (inactive) |
| COC1CC(OC2CC[C@@]3(C=O)C4CC[C@]5(C)C(C6=CC(=O)OC6)CC[C@@]5(O)C4CC[C@]3(O)C2)OC(C)C1O (stereo not given in full) |  | -4% (inactive) |
| CN(C)C1C(=O)C(C(N)=O)=C(O)[C@@]2(O)C(=O)C3=C(O)c4c(O)cccc4[C@@](C)(O)C3C[C@@H]12 (stereo not given in full) |  | -12.5% (inactive) |
